According to PubChem BioAssay AID489043 (National Center for Advancing Translational Sciences (NCATS), 2010):
Records with an inconclusive call do not appear. The source made the active and inactive calls. The call rests on the fitted dose curve; in most records, active means well fitted activation curve with a large enough effect; inconclusive means small, poorly fitted or top-dose-only effect; inactive means flat fitted curve, though single readings scatter.

molecular target: Relaxin receptor 2 (Homo sapiens) (UniProt Q8WXD0); assay: qHTS Assay for Agonists of the Relaxin Receptor RXFP1: RXFP2 Hit Validation; conditions: HEK293 RXFP2 cAMP TR-FRET, 30 min; series mostly up to 115 µM; activation: at the top concentration; further: nearly all actives have a fitted effect of over 65% in size
Sequence (Q8WXD0 whole entry, looked up): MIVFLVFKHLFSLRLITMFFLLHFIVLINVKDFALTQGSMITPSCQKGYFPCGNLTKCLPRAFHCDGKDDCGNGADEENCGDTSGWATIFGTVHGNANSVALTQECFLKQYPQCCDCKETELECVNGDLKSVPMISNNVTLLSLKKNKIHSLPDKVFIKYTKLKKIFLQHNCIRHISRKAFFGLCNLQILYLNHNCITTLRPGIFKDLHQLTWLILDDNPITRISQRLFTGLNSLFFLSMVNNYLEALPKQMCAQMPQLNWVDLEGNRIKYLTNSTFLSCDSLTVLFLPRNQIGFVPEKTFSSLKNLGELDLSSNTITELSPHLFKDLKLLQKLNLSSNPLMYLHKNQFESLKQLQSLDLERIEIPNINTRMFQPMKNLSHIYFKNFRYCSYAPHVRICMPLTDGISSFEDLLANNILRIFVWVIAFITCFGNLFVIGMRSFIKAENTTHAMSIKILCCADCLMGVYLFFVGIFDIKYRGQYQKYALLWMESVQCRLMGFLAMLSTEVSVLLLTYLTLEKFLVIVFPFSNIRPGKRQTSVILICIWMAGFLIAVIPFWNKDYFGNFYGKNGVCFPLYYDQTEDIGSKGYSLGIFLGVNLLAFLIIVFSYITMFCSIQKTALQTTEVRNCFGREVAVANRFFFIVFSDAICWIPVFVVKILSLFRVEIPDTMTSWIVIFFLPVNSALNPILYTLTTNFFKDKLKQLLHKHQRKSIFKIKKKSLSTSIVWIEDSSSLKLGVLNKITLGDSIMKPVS
From the text: NIH Chemical Genomics Center [NCGC] NIH Molecular Libraries Probe Production Centers Network [MLPCN] MLPCN Grant: R03 MH085705-01A1 Assay Submitter (PI): Alexander Agoulnik NCGC Assay Overview: The relaxin hormone is involved in the variety of biological functions in normal tissues and diseases. The role of relaxin is well-established in female reproduction and parturition, mammary gland and endometrial development, maintenance of myometrial quiescence during pregnancy. Relaxin signaling through its G protein-coupled receptor (GPCR) RXFP1 results in ECM remodeling through regulation of collagen deposition, cell invasiveness, proliferation and overall tissue homeostasis. […] Recombinant human relaxin (rhRlx) is currently being tested in clinical trials as a protective agent in congestive heart failure, in treating severe preeclampsia, and as an anti-fibrotic agent in systemic sclerosis. Upon relaxin binding RXFP1 activation leads to the activation of adenylate cyclase (AC) via Gs. cAMP will activate PKA, which phosphorylates many signaling proteins. Thus, detection of cAMP increase is an easy and reliable indication of relaxin receptor activation. To screen for agonists of the relaxin receptor, a HEK293T cell line stably transfected with RXFP1 was used. RXFP1 activation was assayed by changes in cAMP levels as detected with a time-resolved fluorescence energy transfer (TR-FRET) cAMP detection kit. This assay measures activation of a cell expressing RXFP2, another GPCR targeted by relaxin, to determine the selectivity of compounds for RXFP1.
NCGC Assay Protocol Summary: This is a cell-based assay for cAMP second messenger response to screen for agonists of the RXFP2 receptor. The assay was conducted in the presence of a PDE4 inhibitor (Ro 20174). The cells were lysed and the cAMP levels were measured with a TR-FRET cAMP kit. Presence of cAMP in the cell lysate disrupts binding between the cryptate-labeled anti-cAMP and d2-labeled cAMP pair, leading to a decrease in the TR-FRET signal. Data were normalized to the controls for basal activity (buffer only) and 100% activity (29 nM porcine relaxin). The EC50 values were determined from concentration-response data modeled with the standard Hill equation 1536-well assay protocol for the HEK293 RXFP2 cAMP assay: (1) Add 3 ul HEK293 RXFP2 cell culture. 2000 cells/well in DMEM/F12, 10% FBS, 1x Pen/Strep (dispensed offline with MultiDrop Combi). (2) Incubate 16-24 hr at 37C, 5% CO2. (3) Add 1 ul 400uM Ro20174 in DPBS, 0.05% BSA, 0.005% Tween 20. (3) Add 23 nl compounds in DMSO solution. Final concentration was 0.5 - 58 uM. (4) Incubate 30 min at 37C, 5% CO2. (5) Add 1 ul cAMP-d2 in lysis buffer (HTRF cAMP HiRange kit, CisBio). (6) Add 1 ul anti-cAMP antibody-cryptate in lysis buffer (HTRF cAMP HiRange kit, CisBio). (7) Incubate 30 min at room temperature. […] Keywords: relaxin, RXFP1, RXFP2, G-protein coupled receptor, cAMP, agonist, high throughput screening, MLSMR, MLSCN, NIH Roadmap, qHTS and NCGC
Potency means the concentration at half of the fitted maximal effect.

Row | SMILES | Potency | activation
1 | CCN1CCN(C(=O)CCc2nnc3ccc(N4CCC5(CC4)OCCO5)nn23)CC1 | 38.9 µM (active) | 
2 | NC(=O)c1ccccc1NC(=O)CC12CC3CC(CC(C3)C1)C2 |  | -2.23% [at 125 µM] (inactive)
3 | COc1ccc(S(=O)(=O)N2CCOCC2)cc1NC(=O)CSc1ncnc2ccccc12 | 24.5 µM (active) | 
4 | COc1ccc(NC(=O)CCCc2nnc3n(C)c(=O)c4sccc4n23)cc1 | 34.6 µM (active) | 
5 | Cc1cc(C)nc(NS(=O)(=O)c2ccc(N3C(=O)c4ccccc4C3=O)cc2)n1 | 29.8 µM (active) | 
6 | COC(=O)c1sc(N2C(=O)C(O)=C(C(=O)c3ccc(C)o3)C2c2ccc(F)cc2)nc1C (stereo not given) | 2.75 µM (active) | 
7 | CCN(CC)CCCN1C=C2C(=O)C(C)(OC(=O)C3CCCC3)C(=O)C=C2C=C1c1ccsc1 (stereo not given) |  | -3.37% (inactive)
8 | c1ccc(COn2nnc3ccccc32)c(COn2nnc3ccccc32)c1 |  | 1.12% [at 44.7 µM] (inactive)
9 | CCc1cc2cc3c(cc2nc1SCC(=O)Nc1nccs1)OCO3 | 21.8 µM (active) | 
10 | Cc1cccc(-c2nnc(SCC(=O)NC3CC3)n2C)c1 |  | -25.5% (inactive)
11 | N#Cc1c(N)nc(SCC(=O)C23CC4CC(CC(C4)C2)C3)c(C#N)c1-c1ccc(Cl)cc1 | 12.3 µM (active) | 
12 | COCCNC(=O)NC(=O)COC(=O)C12CC3CC(CC(NC(C)=O)(C3)C1)C2 |  | 4.39% [at 44.7 µM] (inactive)
13 | O=C(O)CCSc1ccc2ccccc2n1 | 19.4 µM (active) | 
14 | CC(=O)Nc1ccc(NC(=O)CSc2ccc3nnc(-c4ccccn4)n3n2)cc1 |  | 27% [at 44.7 µM] (inactive)
15 | CCOP1(=O)OCC2OC(n3cnc4c(N)ncnc43)C(O)C2O1 (stereo not given) | 7.76 µM (active) | 
16 | S=c1nc[nH]c2c1[nH]c1ccccc12 | 6.9 µM (active) | 
17 | COc1ccc(/C=C2/SC(=O)N(CCC(=O)Nc3ccc(C)cc3)C2=O)cc1OC |  | -63.1% (inactive)
18 | Cc1ccc(NC(=O)CCc2nnc3ccc(N4CCN(C)CC4)nn23)cc1F | 38.9 µM (active) | 
19 | CN(C)c1ccc(NC(=O)C2C3C=CC(C3)C2C(=O)O)cc1 (stereo not given) |  | -6.82% (inactive)
20 | CCN(CC)S(=O)(=O)c1ccc(C)c(NC(=O)Cn2cnc3cc([N+](=O)[O-])ccc3c2=O)c1 | 30.9 µM (active) | 

Row | SMILES | Potency | activation
21 | CCC(=O)Nc1ccc(-n2nnnc2SCC(=O)NNC(=O)c2ccco2)cc1 |  | -5% (inactive)
22 | Cc1c(CCOC(=O)c2cc([N+](=O)[O-])ccc2Cl)sc[n+]1CCCCS(=O)(=O)[O-] |  | 8.95% (inactive)
23 | O=C(O)c1ccc(CN2C(=O)c3ccc(C(=O)O)cc3C2=O)cc1 |  | 5.29% (inactive)
24 | COC(=O)Cn1cnc2c(C#N)c3n(c2c1=O)CCCCC3 | 9.77 µM (active) | 
25 | O=C(Nc1ccccc1C(=O)N1CCOCC1)c1ccco1 |  | 0.881% [at 125 µM] (inactive)
26 | C=CCSc1nc2c(c(=O)[nH]1)C(C(C)C)C(C#N)=C(N)O2 (stereo not given) | 43.6 µM (active) | 
27 | O=S(=O)(c1cccc(-c2cn3cccnc3n2)c1)N1CCOCC1 | 34.6 µM (active) | 
28 | COc1ccc(Cl)cc1-c1n[nH]c(=S)o1 | 4.88 µM (active) | 
29 | CN(CC(=O)Nc1ccccc1Cl)C(=O)COC(=O)Cc1c(F)cccc1Cl |  | 0.312% [at 44.7 µM] (inactive)
30 | COc1ccc(CN2C(=O)c3cccnc3C2=O)cc1S(=O)(=O)NC1CCCCC1C (stereo not given) | 15.5 µM (active) | 
31 | CCOc1ccc(NC(=O)CSc2ccc3nnc(-c4cccnc4)n3n2)cc1 | 34.6 µM (active) | 
32 | CC1CCCCN1C(=O)c1ccccc1NC(=O)c1ccco1 (stereo not given) |  | 3.11% [at 125 µM] (inactive)
33 | CCN(CC)S(=O)(=O)c1cccc(N=Nc2c(O)c3ccccc3oc2=O)c1 | 34.6 µM (active) | 
34 | Cc1ccc(CN(C)C(=O)c2ccc3c(c2)NC(=O)CS3)o1 |  | -25.2% (inactive)
35 | Cn1c(=O)c2sccc2n2c(CCCC(=O)NCCc3ccc(S(N)(=O)=O)cc3)nnc12 | 43.6 µM (active) | 
36 | CC[n+]1ccc(/C=C/c2ccc(N(C)C)cc2)c2ccccc21 |  | -21.1% (inactive)
37 | O=C(Nc1ccccc1C(=O)Nc1ccc(F)cc1)c1ccco1 |  | 3.88% [at 125 µM] (inactive)
38 | CC(C)n1cnc2c(N(C)c3cccc(Cl)c3)nc(N(CCO)CCO)nc21 |  | -4.45% (inactive)
39 | COC(=O)c1cc(CN2C(=O)c3ccccc3C2=O)c(O)c([N+](=O)[O-])c1 | 38.9 µM (active) | 
40 | Cc1cc(C(=O)COC(=O)Cn2cnc3c2c(=O)n(C)c(=O)n3C)c(C)n1C | 15.5 µM (active) | 
